Only some compounds are listed: those with a hit (about 7.2% of all), similar ones and a draw of the others.
FMDV antiviral = foot and mouth disease virus antiviral activity | FMDV antiviral cell-based qHTS | AID 1159524 | Potency, µM (top dose mostly 57.9 µM), inactives show at the highest dose activity change, negative = inhibition, actives largely listed as inhibitors | 410,000 tested, 1.2% active; calls by dose curve; tested in HEK293T cells; note: read-out not given here; nearly all actives have a fitted effect of over 45% in size
MARV entry inh = inhibitors of Marburg virus binding or cell entry. Potency, µM (highest dose often 37.8 µM), for inactives: at the top dose activity change, negative = inhibition, usual class: inhibitors. Marburg virus pseudotyped entry inhibition, cell reporter. AID 540276. 300,000 tested, 1.8% active; calls by dose curve; tested in HEK293 cells
HCV inhibitor = inhibitors of hepatitis C virus infection; Huh7.5.1 HCVcc-Cre infection, luciferase reporter, 44 h; Potency, µM (titrated, usually from 41.8 µM), without a hit: at the top dose activity change, negative = inhibition, hits mostly inhibitors; 340,000 tested, 3.4% active
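Compounds are dispensed onto cells plated 4 h earlier at 1,000 per well, with HCVcc-Cre virus (about 0.5 moi) added next. Following 44 h of culture, luminescent signal is measured for 15 sec after 15 min with substrate at room temperature.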
RE007 growth inh = less growth of the S. pombe RE007 Vpr strain; S. pombe RE007 Vpr strain, BacTiter-Glo ATP luminescence, 24 h; Potency, µM (highest dose often 92.2 µM), inactives show at the highest dose activity change, negative = less growth, actives largely listed as inhibitors; 360,000 tested, 0.21% active; AID 651644; active = well fitted falling curve with a large enough effect; inconclusive = small, poorly fitted or top-dose-only effect; inactive = no such curve, though single readings can be large or run the other way; note: nearly all actives have a fitted effect of over 50% in size
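Fission yeast strain RE007, carrying one chromosomally integrated HIV-1 vpr copy, was seeded at OD 0.01 in PMG+AL medium with 23 nL pinned compound. After 24 h at 30 °C and 99% humidity, viability was read by BacTiter-Glo luminescence.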
LASV entry inh = Lassa virus entry inhibition; Potency, µM (doses to about 37.9 µM), inactives show top-dose activity change, negative = inhibition, most hits filed as inhibitors; 300,000 tested, 1.2% active; Lassa virus pseudotype entry inhibition, cell reporter; AID 540256; calls by dose curve; tested in HEK293 cells; note: nearly all actives have a fitted effect of over 50% in size
Sm TGR block = S. mansoni TGR enzyme inhibition; Q962Y6; purified TGR, DTNB reduction, TNB absorbance 405 nm; Potency, µM (highest dose often 114 µM), for the others: at the top dose activity change, negative = inhibition, actives largely listed as inhibitors; 360,000 tested, 3% active; note: nearly all actives have a fitted effect of over 60% in size
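TGR 20 nM + NADPH 100 uM (dispensed conc.), cpd preinc 15 min RT; start with NADPH (500 uM addition) then DTNB (15 mM addition). Kinetic TNB absorbance, 405 nm filter. Four-parameter Hill fit across titration.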
Active calls of the source: *; ? = inconclusive; . = no result shown; [ ] = remark or other dose. Unless noted, calls come from the whole dose curve; as a rule, active = well fitted curve in the direction sought with a large enough effect; inconclusive = small, poorly fitted or top-dose-only effect, or another doubt; inactive = no such curve, though single readings can be large; an effect the other way counts as inactive or inconclusive. % is set by controls: 0 for no effect and ±100 for the full control effect; potency is the fitted concentration of half-maximal effect.

SMILES	FMDV antiviral	MARV entry inh	HCV inhibitor	RE007 growth inh	LASV entry inh	Sm TGR block
Cc1nnc(SCC(=O)c2cc(C)n(-c3ccc4c(c3)OCO4)c2C)s1	.	?	11µM*	10%	-6%	0%
O=C(CSc1ncccc1C(=O)Oc1ccccc1Cl)Nc1ccc(C(F)(F)F)cc1Cl	11%	.	.	.	?	0%
O=C(CSc1nnc(-c2ccc(Cl)cc2)o1)Nc1ccc(F)cc1	0%	0%[46.1 µM]	.	.	?	1%
CCSc1ccc([C@@H]2[C@@H]3C(=O)N(CC)C(=O)[C@@H]3[C@]3(C(=O)OC)CCCN23)cc1	0%	.	-20%	5%	.	35µM*
CCOC(=O)C(N)CSC1CC(=O)N(c2ccc(OC)cc2)C1=O (centres undefined)	-10%	.	2%	-6%	.	32µM*
O=c1n(CC2CO2)c(=O)n(CC2CO2)c(=O)n1CC1CO1 (centres undefined)	-12%	0.45µM*	?	1%	?	.
c1ccc(-c2nnc(CN3CCCc4ccccc43)o2)cc1	8%	?	?	-14%	2%	40µM*
CCOc1ccc(C2CC(=O)Nc3c2c(=O)nc(SCc2ccccc2C)n3C)cc1OC (centres undefined)	1%	27%[46.1 µM]	.	.	-2%[46.1 µM]	-3%
Cc1ccc(C#N)c(SCc2nnc(-c3ccc(Cl)cc3)o2)n1	20µM*	2.1µM*	1%	1%	?	5%
O=C(N/N=C/c1ccncc1)c1cc(Br)ccc1OCc1ccccc1	-16%	?	8.9µM*	2%	0%	5%
COc1ccc(N2CSC3=C(C#N)C(c4cccs4)CC(=O)N3C2)cc1 (centres undefined)	3%	4%	16%	-15%	-3%	22µM*
O=c1c(Cl)c(Cl)cnn1-c1ccccc1	?	26µM*	4µM*	-13%	?	40µM*
COC(=O)C1(C(=O)OC)Cc2conc2[C@H]1c1ccccc1	.	-10%[14.2 µM]	.	.	.	.
Cc1ccccc1C(=O)N1CCC(C(=O)Nc2ccc(C)c(S(=O)(=O)N3CCCCC3)c2)CC1	?	.	10µM*	-5%	.	-4%
COc1ccc(Cl)cc1NCCC(O)c1ccc(F)cc1 (centres undefined)	-25%	.	7.1µM*	-7%	.	0%
CC(C)C(=O)N1CCN(c2nc(-c3ccc(Cl)cc3)cs2)CC1	-13%	.	?	?	.	32µM*
O=C(CCl)N(C/C=C/c1ccccc1)c1ccc2c(c1)OCCO2	25µM*	17%[46.1 µM]	2.2µM*	34%	?	7.1µM*
COc1ccc(OCc2cccc(C(=O)NN)c2)cc1	8.9µM*	4.1µM*	10%	15%	?	0%
CCCCCCCc1cc2ccc(F)cc2c2c(C(=O)OC)c(C(=O)OC)c(C(=O)OC)n12	.	-19%[14.2 µM]	.	.	.	.
CCOC(=O)c1c(NC(C)=O)sc2c1CCN(Cc1ccccc1)C2	0%	.	?	-8%	.	1%
Cc1cccc(CCNC(=O)CN(c2ccc(C(C)C)cc2)S(=O)(=O)c2c(C)nn(C)c2C)c1	-29%	0%[46.1 µM]	.	.	?	-2%
CN(C)CC(C)(C)CNC(=O)c1cnn(-c2ncc3c(n2)-c2ccccc2CC3)c1-c1ccco1	-15%	.	.	.	.	.
Cn1c(SCc2cccc(C#N)c2)nc2ccccc2c1=O	?	-7%[46.1 µM]	32µM*	9%	?	-14%
CC(C)c1ccc(C(=O)NCCCN2CCN(CCCNC(=O)c3ccc(C(C)C)cc3)CC2)cc1	?	?	?	0%	11µM*	3%
Cc1ccc(-c2cc(-c3ccc4c(c3)NC(=O)CO4)nc3c2COc2ccc(C)cc2-3)cc1	7%	-7%[46.1 µM]	.	.	-4%[46.1 µM]	4%
SMILES	FMDV antiviral	MARV entry inh	HCV inhibitor	RE007 growth inh	LASV entry inh	Sm TGR block
O=C(Nc1cccc(S(=O)(=O)N2CCOCC2)c1)c1ccc(Cl)c([N+](=O)[O-])c1	40µM*	?	?	10%	3%[46.1 µM]	6%
COc1cccc(CN2CCNC(=O)C2CC(=O)O)c1OC (centres undefined)	3%	.	20%	-7%	.	40µM*
O=[N+]([O-])c1cccc(C2Nc3cccc4cccc(c34)N2)c1	-11%	17%	18%	0%	2%	35µM*
Cc1cc(NC(=S)Nc2ccc(C)c(Cl)c2)n[nH]1	64%	-3%[46.1 µM]	-3%	-16%	7%	7.1µM*
COC(=O)c1cnn(-c2ccc(Cl)cc2)c1/C=N/NC(N)=S	14µM*	?	?	4%	?	22%
Cc1ccc(NC2=NC(c3ccc(F)cc3)n3c(nc(C)cc3=O)N2)c(C)c1 (centres undefined)	18%	?	7%	5%	-18%[46.1 µM]	1%
Cc1ccc(Cn2ncc(Cl)c(Cl)c2=O)cc1	40µM*	?	11µM*	12%	?	3.5µM*
CCC(C)Oc1cc(-c2ccnc(Nc3cccc(Cl)c3)n2)ccn1 (centres undefined)	-2%	.	12%	-1%	.	3%
CN(C)c1nc(=NCc2cccs2)ss1	?	?	-9%	?	?	.
CCCCC[C@H](O)c1cccc(OCc2ccc3ccccc3n2)c1	.	-31%	.	.	.	.
O=C(CN1C(=O)C2(SCC(=O)N2c2ccc(F)c(F)c2)c2ccccc21)Nc1cccc(Cl)c1 (centres undefined)	?	.	.	.	-27%[46.1 µM]	6%
Cc1ccc2nc(C(Cl)(Cl)Cl)nc(N/N=C/c3ccc([N+](=O)[O-])cc3)c2c1	22µM*	10%[46.1 µM]	?	-8%	25%	.
COc1cccc(CN2C(=O)NC(C)(C3CCN(Cc4cc(Cl)ccc4O)CC3)C2=O)c1OC (centres undefined)	-24%	.	.	.	.	.
Cc1nn2c(=O)cc(COC(=O)c3ccc(NC(=O)C4CCCCC4)cc3)nc2s1	11µM*	.	.	.	4%[46.1 µM]	-2%
COC(=O)CNC(=O)c1cnn(-c2ncc3c(n2)-c2ccccc2CCC3)c1C1CC1	48%	.	.	.	.	.
CCN(CC)c1nc(C)c(C(C)=O)cc1C#N	-21%	3%	-3%	-4%	3%	-19%
Cc1ccc(SCCCCN2CCNCC2)cc1	15%	?	11µM*	0%	29%	-18%
CCCn1cc(S(=O)(=O)c2ccc(CC)cc2)c(=O)c2cc(F)c(N(CC)CC)cc21	-13%	.	.	.	-2%[46.1 µM]	0%
COc1ccc(-c2cn3cc(Cl)ccc3n2)cc1OC	11%	?	?	-19%	7%	?
CCOC(=O)/C=C/C(=O)N1CCc2ccccc21	15%	-7%	20%	?	-2%	-11%
O=C1C(=Cc2ccc(Cl)cc2)Cc2ccccc21	28%	.	.	-6%	.	.
CCN(c1ccccc1)S(=O)(=O)c1nnc(NC(=O)C2CCCCC2)s1	-4%	.	.	.	-10%[46.1 µM]	-1%
CCS(=O)(=O)NCCc1csc2nc(-c3ccc(C)cc3)nn12	-16%	.	.	.	22%[46.1 µM]	3%
COc1ccc(C2=NN(C(=O)c3ccco3)C(c3cc4ccccc4nc3Cl)C2)cc1 (centres undefined)	-17%	.	-10%	-1%	.	45µM*
C=Cc1ccc(Cn2c(C(=O)O)c(CNCc3ccccc3)c3ccc(OC)cc32)cc1	-11%	.	.	.	-12%[46.1 µM]	2%
C=CCNc1nnc(SC2CC(=O)N(c3ccc(OCCC)cc3)C2=O)s1 (centres undefined)	-23%	?	12%	11µM*	0%	4µM*

Assay outcomes: PubChem, National Center for Advancing Translational Sciences (NCATS)
